# Source: the supplement of paper PMC12636033
# ± gives the standard deviation of the averaged measurements. Whole data set: some 33,000 sequences, median “E-score (rank enrichment, -0.5 to 0.5)” near -0.0075, cut for the highest 2% near 0.23. What follows is part of a selection rich in the highest values, with near analogues and random picks from the rest.
# System: WT Max(13-93) synthetic (M65Nle)
# Test: PBM 8-mer E-score (E-score (rank enrichment, -0.5 to 0.5)); higher = stronger preferential binding
# Method: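 Protein binding microarray (universal PBM chip covering all 10-mers in fixed probe flanks) with chemically synthesized human Max(13-93) bHLH-LZ analogs (not full-length Max) bearing noncanonical residues (hArg, Tha, Aib, Nle at 65) and aromatic Cys staples. Read-out per 8-mer (and its reverse complement): E-score (rank-based enrichment, -0.5 to 0.5) and Z-score of median probe intensity.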
row,Sequence,PBM 8-mer E-score
1,CGGGTCAA,-0.125 ± 0.03
2,CCTAATAA,0.166 ± 0.01
3,ATGTTTCC,0.225 ± 0.092
4,AAACACAT,0.287 ± 0.014
5,GATATACA,0.08271 ± 0.00014
6,ATTTTGTG,0.145 ± 0.021
7,CTGTGCCC,-0.035 ± 0.08
8,CATGTGCC,0.327 ± 0.011
9,ACAACACC,0.158 ± 0.0054
10,CAGAGCGA,-0.0911 ± 0.044
11,CATGCTGC,0.183 ± 0.089
12,GCGGCCGA,-0.21 ± 0.09
13,ACCCGCCC,0.0569 ± 0.092
14,CATAAGCG,-0.0132 ± 0.16
15,CGCGGCCA,-0.0571 ± 0.036
16,AGATGTAG,0.0391 ± 0.11
17,AGAAGTAG,0.0117 ± 0.017
18,GGCATGTA,0.135 ± 0.023
19,TATTTGAA,0.0846 ± 0.018
20,CCATATCA,0.0654 ± 0.064
21,ATGCTTTA,0.277 ± 0.0049
22,ACGCGCGC,0.0593 ± 0.05

row,Sequence,PBM 8-mer E-score
1,CGCCACGA,-0.137 ± 0.15
2,CCGTGGCC,-0.112 ± 0.013
3,ACGAACCG,-0.0438 ± 0.041
4,ATATAACA,0.237 ± 0.052
5,GCCCCGCC,0.172 ± 0.053
6,CCATATGC,0.112 ± 0.14
7,ATCAATTG,0.239 ± 0.016
8,ACGTGCAC,0.391 ± 0.021
9,AGATGTGC,0.0526 ± 0.076
10,ACGTGATC,0.365 ± 0.03
11,AAATGACG,0.0648 ± 0.073
12,AAATGGTG,-0.0479 ± 0.077
13,ATTAATTC,0.159 ± 0.18
14,AAATTATC,0.158 ± 0.031
15,ATATCGGG,0.19 ± 0.03
16,CCATAACG,-0.0417 ± 0.027
17,GCATATGA,0.138 ± 0.034
18,AATATACA,0.246 ± 0.052
19,CGCTTCCG,-0.206 ± 0.041
20,GGAAAGCA,-0.0514 ± 0.036
21,ACGGTCCA,-0.222 ± 0.021
22,AAATACGC,0.237 ± 0.027

row,Sequence,PBM 8-mer E-score
1,GAGCTGGA,-0.13 ± 0.0049
2,ATAAAGTC,0.258 ± 0.062
3,ATGCCACA,0.00378 ± 0.092
4,GTATATGA,0.266 ± 0.019
5,ACCATGTA,0.162 ± 0.065
6,AACATGGT,0.052 ± 0.061
7,TTACACAA,0.00996 ± 0.084
8,AGTTTGTA,0.074 ± 0.022
9,TGTGTTAA,0.226 ± 0.034
10,ACCACGTC,0.0378 ± 0.15
11,GCCAGATA,-0.00267 ± 0.056
12,AAATCAAC,0.129 ± 0.0028
13,ACGTGAAT,0.239 ± 0.066
14,CTGCAGAA,-0.039 ± 0.059
15,CCATGTGA,0.308 ± 0.0086
16,AAATCGAT,-0.116 ± 0.11
17,ACGTTATA,0.241 ± 0.038
18,CTGTCATA,0.113 ± 0.023
19,AGGGTTCG,0.0226 ± 0.091
20,CCCATTAA,0.0514 ± 0.069
21,ACCTCCCA,0.00978 ± 0.14
22,ATGTGCGC,0.1696 ± 0.00066

row,Sequence,PBM 8-mer E-score
1,GAATTCTA,-0.07 ± 0.14
2,ATGCAACA,0.229 ± 0.099
3,CCTACAGA,-0.0418 ± 0.11
4,AGATGTAA,0.114 ± 0.043
5,AGTCGTTC,-0.143 ± 0.11
6,CGGCCAGA,-0.212 ± 0.006
7,ATATAACG,0.299 ± 0.0035
8,ACGGCGGC,-0.238 ± 0.059
9,ATCAACAA,0.15 ± 0.12
10,AGGTGTAT,0.136 ± 0.019
11,ACACGCTG,0.0854 ± 0.074
12,GTCGCCGA,-0.0844 ± 0.015
13,CATAACTA,0.167 ± 0.0044
14,GATATCCC,-0.108 ± 0.023
15,ACAATGAG,0.137 ± 0.029
16,AATTATCA,0.273 ± 0.083
17,GTGAACAA,0.114 ± 0.0024
18,AAGGCATG,0.207 ± 0.081
19,CGTACACC,0.0276 ± 0.012
20,AAGTGTGG,0.0251 ± 0.043
